# Screening results: PubChem BioAssay, National Center for Advancing Translational Sciences (NCATS)
# Rows were chosen to be rich in hits. Some 6.8% of all compounds tested hit in one or more screens of this group.
# KB-3-1 cytotox: KB-3-1 parental cell cytotoxicity; AID 1347075; KB-3-1 viability, CellTiter-Glo ATP luminescence, 72 h; 400,000 compounds, 1.4% hits; Potency, µM (titrated, usually from 46.1 µM), actives largely listed as cytotoxic; further: on the % scale 0 is the no-effect control and ±100 the full control effect; nearly all actives have a fitted effect of over 60% in size
#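 Luminescent ATP read-out (CellTiter-Glo) measures survival of drug-naive KB-3-1 cells after 72 h compound exposure at 37 °C. Titration series was screened from lowest to highest concentration, with DMSO vehicle plates as background controls.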
# PTAP TSG101 blk: blocks PTAP/TSG101 interaction to inhibit HIV-1 budding; Q99816; Fluorescence polarization, FITC-PTAP peptide / Tsg101 binding; Potency, µM (series often up to 115 µM), for inactives: top-dose activity change, negative = inhibition, usual class: inhibitors; 340,000 tested, under 10 active; AID 493005; active means well fitted inhibition curve with a large enough effect in the main read-out, with a control signal flat, not every such curve was filed as active; inconclusive means small, poorly fitted or top-dose-only effect, or effect the other way, or a change in a side signal; inactive means no such curve, though single readings can be large or run the other way; further: % of control where 0% means no effect
# Target sequence (Q99816 whole entry, looked up): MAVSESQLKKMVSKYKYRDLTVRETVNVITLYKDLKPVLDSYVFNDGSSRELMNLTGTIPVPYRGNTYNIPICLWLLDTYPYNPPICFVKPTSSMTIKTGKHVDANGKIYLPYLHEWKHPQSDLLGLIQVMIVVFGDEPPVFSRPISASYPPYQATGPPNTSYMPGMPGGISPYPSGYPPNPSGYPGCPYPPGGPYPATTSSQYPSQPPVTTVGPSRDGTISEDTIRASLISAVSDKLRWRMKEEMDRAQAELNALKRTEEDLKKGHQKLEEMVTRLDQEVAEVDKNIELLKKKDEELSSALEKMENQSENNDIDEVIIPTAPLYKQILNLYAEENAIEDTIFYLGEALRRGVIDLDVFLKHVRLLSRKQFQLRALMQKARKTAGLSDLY
#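 Fluorescence polarization binding of Tsg101 binding domain (10 uM final) to FITC-labeled PTAP peptide (50 nM final) in HEPES pH 7.5 buffer with NaCl, Tween 20, EDTA, TCEP. Compounds added before peptide; binding 20 min at RT.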
# PINK1 modulator: changes PINK1 expression. Potency, µM (highest dose often 76.6 µM), for inactives: at the top dose activation (PINK1 increase), usual class: activators. PINK1 immunofluorescence, high-content cytometry, 24 h. 410,000 compounds, 0.2% hits; active means well fitted activation curve with a large enough effect; inconclusive means small, poorly fitted or top-dose-only effect; cell line not stated here; further: % of control where 0% means no effect; nearly all actives have a fitted effect of over 65% in size
#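 Fluorescence from anti-PINK1 antibody, together with nuclear and cell stains, was scanned on a laser-scanning cytometer. Before staining, stable-line cells were incubated 24 hours with compounds at 5 concentrations; primary antibody 12 h at 10 degrees C.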
# MCF10A rerep: inducers of DNA re-replication in MCF 10A breast cells | MCF 10A DNA re-replication, Hoechst nuclear intensity, 48 h | 350,000 compounds, 2.9% hits | AID 624296 | Potency, µM (doses to about 46.1 µM), for the others: at the highest dose activity, positive = re-replication, usual class: activators; further: % of control where 0% means no effect; nearly all actives have a fitted effect of over 50% in size
# SW480 rereplic: DNA re-replication induction in SW480 cells; Potency, µM (highest dose often 46.1 µM), for the others: at the top dose re-replication activation, actives largely listed as activators; SW480 DNA re-replication, Hoechst DNA content imaging, 48 h; 340,000 compounds, 1.8% hits; further: % of control where 0% means no effect; nearly all actives have a fitted effect of over 55% in size
#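 SW480 cells exposed to compounds for 48 hr at 37 C, 5% CO2, then Hoechst-stained 40 min. Nuclear DNA content imaged by fluorescence scanning (405 nm excitation, 500-530 nm emission); re-replication scored as increased high-intensity nuclei.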
# KB-V1 MDR tox: KB-V1 MDR subline cytotoxicity | 400,000 compounds, 3.4% hits | Potency, µM (highest dose often 46.1 µM), most hits filed as cytotoxic | KB-V1 MDR cells viability, CellTiter-Glo, 72 h; further: on the % scale 0 is the no-effect control and ±100 the full control effect; nearly all actives have a fitted effect of over 60% in size
#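 Readout: CellTiter-Glo luminescence, 10 min after addition. Cells: KB-V1 MDR subline, 72 h at 37 degrees C with compound. Analysis: corrected, normalized data fitted to concentration-effect curves.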
# * hit, by the source's call; i = inactive; ? = inconclusive; . = not tested or not shown; [ ] = remark or other dose. Unless noted, the call rests on the fitted dose curve; in most records, active means well fitted curve in the direction sought with a large enough effect; inconclusive means small, poorly fitted or top-dose-only effect, or another doubt; inactive means no such curve, though single readings can be large; an effect the other way counts as inactive or inconclusive. Potency means the concentration at half of the fitted maximal effect.
SMILES,KB-3-1 cytotox,PTAP TSG101 blk,PINK1 modulator,MCF10A rerep,SW480 rereplic,KB-V1 MDR tox
COc1ccc2ccccc2c1CN1CCOc2ccc(CN3CCN(CCO)CC3)cc2C1,.,.,0%,.,.,.
OC(COc1ccccc1)CN1CCN(C(c2ccccc2)c2ccccc2)CC1 (stereo not drawn),i,-1%,22%,-4%[9.22 µM],-11%,?
COC(=O)c1c(NC(NC(=O)CC(C)C)C(Cl)(Cl)Cl)sc2c1CCC2 (stereo not drawn),i,-1%,?,0%,?,18µM*
O=C(NCc1ccco1)c1ccc(OC2CCN(Cc3ccccn3)CC2)cc1,i,.,1%,.,.,i
CC(=O)c1cccc(Nc2cc(C)nc3c(C)cc(C)cc23)c1,i,-2%,-3%,?,10%,16µM*
CCOc1ccccc1CNC(=O)c1ccc(N2Cc3ccccc3Oc3ncccc32)s1,i,.,4%,.,.,i
O=C(Nc1nnc(SCc2ccc(F)cc2)s1)C1CC(=O)N(Cc2ccccc2)C1 (stereo not drawn),i,2%,6%,?,29%,21µM*
CCc1cccc(NC(=O)CCS(=O)(=O)c2cc(Br)cc3c2N(C(C)=O)CC3)c1,i,.,0%,.,.,i
COc1ccc(/C=C/c2nc(C#N)c(N3CCCCC3)o2)cc1OC,i,.,-1%,.,.,i
CCCN1CCN(C(=O)Cn2c(-c3cccs3)cc3ccccc32)CC1,i,.,2%,.,.,i
Cc1cc(NC(=O)CSc2nc3sc4c(c3c(=O)n2C)CCCC4)no1,i,-3%,4%[38.3 µM],19%,17%,i
O=C(c1cnccn1)N1CCC2(CC1)CN(c1ccccn1)C2,.,.,1%,.,.,.
CNc1nc(-c2ccc3c(c2)CCN3C(=O)c2ccc(F)cc2)cs1,i,-11%,7%,6%,-7%,?
CC1CCn2c(nc3cc(C(=O)NCc4ccc(OC(C)C)cc4)ccc32)C1 (stereo not drawn),.,.,3%,.,.,.
O=C(NC(=S)N1CCN(c2nc(-c3ccccc3)cs2)CC1)c1cccnc1,i,0%,4%,?,?,21µM*
Cc1ccc(S(=O)(=O)Nc2cccc(C(=O)NCc3cccnc3)c2)cc1F,7.3µM*,-3%,12%,2.9µM*,6.5µM*,i
Cc1cccc(NC(NC(=O)c2ccccc2[N+](=O)[O-])C(Cl)(Cl)Cl)c1 (stereo not drawn),i,-1%,2%,-3%,4%,23µM*
Cc1ccc(C)c(N2CCN(C(=O)CCc3nc(-c4ccccc4F)no3)CC2)c1,i,1%,0%,16µM*,3%,i
CN1CCN(c2oc(/C=C/c3ccc(F)cc3)nc2C#N)CC1,.,.,-1%,.,.,.
Fc1ccc(Nc2ncnc3onc(-c4cccc(Cl)c4)c23)c(F)c1,i,.,0%,.,.,i
COCCCN1C(=O)c2[nH]nc(-c3ccccc3O)c2C1c1ccc(Cl)cc1 (stereo not drawn),?,-4%,0%,?,?,i
O=c1[nH]c2ccccc2n1CCCSCCCn1c(=O)[nH]c2ccccc21,21µM*,-2%,-2%[38.3 µM],0%,3%,18µM*
Cc1nc2c3ccccc3nc(SCC(=O)N3CC(C)CC(C)C3)n2n1 (stereo not drawn),i,-1%,3%,31%,2%,0.58µM*
Cc1nc(N2CCCCC2)c2c(C)c(C(=O)Nc3ccccc3C(F)(F)F)sc2n1,i,-2%,7%,?,3%,i
O=C1c2cccc3cccc(c23)N1Cc1cccc(F)c1,?,1%,10%,26µM*,?,i
SMILES,KB-3-1 cytotox,PTAP TSG101 blk,PINK1 modulator,MCF10A rerep,SW480 rereplic,KB-V1 MDR tox
S=c1nc[nH]c2c1cnn2-c1ccccc1,?,-10%,-2%,0%,-7%,8.2µM*
Cc1ccccc1CNC(=O)CN(c1cccc(C)c1C)S(C)(=O)=O,i,.,2%,.,.,i
COC(=O)[C@@]1(Cc2ccc(F)cc2)[C@H]2c3cc(C(=O)N(C)C)n(CCO)c3C[C@H]2CN1C(=O)c1ccccc1,i,.,0%,.,.,i
Cc1ccc(NC(=O)C2CCCN2C(=O)Oc2ccccc2)cc1C (stereo not drawn),i,0%,2%,5%,-1%,15µM*
O=c1[nH]c(SCc2ccccc2)ncc1S(=O)(=O)c1ccccc1,.,.,0%,.,.,.
COc1ccc(/C=C2\SC(=S)N(CCC(=O)NC3=NCCS3)C2=O)cc1OC,i,8%,8%,-2%,0%,i
Cc1ccc(C(C)C)c(OC/C(O)=C(\C#N)c2nc3ccccc3[nH]2)c1,i,0%,?,16µM*,?,?
CN1C2=CC=CC=CC2=[N+](C)C12C=CC(=[N+]([O-])[O-])C=C2[N+](=O)[O-] (stereo not drawn),i,0%,1%,2%,-5%,?
Cc1occc(=O)c1OC(=O)Nc1ccc(Cl)c(Cl)c1,?,-14%,?,18µM*,-10%,?
CCCn1c(=O)c(C(=O)NCCc2ccccc2)c(O)c2ccccc21,?,-9%,28%,9%,-2%,?
CCOc1ccc(NC(=S)Nc2cccc3cnccc23)cc1,i,-4%,2%,0%,-7%,15µM*
O=C(CCCCCCCCC(=O)N1CCCCC1)N1CCCCC1,?,0%,11%,18%,?,2.3µM*
COC(=O)C1=CN(C(C)C)C=C(C(=O)OC)C1c1cc2c(cc1Br)OCO2,i,-2%,-3%[38.3 µM],15µM*,?,i
O=C(Nc1cccc(Cl)c1)C1=Cc2cc(Cl)ccc2OC1,i,1%,1%,13µM*,8%,i
COc1cccc(C(=O)NCCS(=O)(=O)NCc2ccc3c(c2)OCO3)c1,i,-1%,-1%,7%,-6%,18µM*
